Experimental data taken from PubChem BioAssay (EPA / NIEHS).
Several values for one entry are separate records, joined by “and”; a condition that tells them apart may be missing. Equal entries are not always repeated. The source holds several records for some structures; these can differ, active in one and inactive in another. Activity calls are given as the source filed them. The calls were made as follows: active = hit-call score of the fitted dose curve at least 0.9, where 1 is the maximum; inactive = score below 0.9.

Each compound was assayed on Interleukin-10 (IL10), IL10 (gene 3586) (assay: BSK_IMphg_IL10: BioMAP Diversity Plus: IMphg Assay for Interleukin-10 (IL10) Biomarker Activity (AID 2284294)). Details: primary human endothelial cells with macrophages.
Protocol: BSK_IMphg is a cell-based, multiplexed-readout assay that uses venular endothelial cells and macrophages, a human vascular primary cell, with measurements taken at 24 hours after chemical dosing in a microplate: 96-well plate.BSK_IMphg_IL10 is an assay component measured in the BSK_IMphg assay. It measures IL-10 antibody related to regulation of gene expression using ELISA technology.Data from the assay component BSK_IMphg_IL10 was analyzed at the endpoint, BSK_IMphg_IL10, in the positive analysis fitting direction relative to DMSO as the negative control and baseline of activity. Using a type of binding reporter, gain or loss-of-signal activity can be used to understand protein changes. To generalize the intended target to other relatable targets, this assay endpoint is annotated to the 'cytokine' intended target family, where the subfamily is 'interleukins'.
The levels of cell surface (or secreted, indicated by the prefix "s") biomarker endpoints were measured by ELISA. Overt cytotoxicity to cells in confluent adherent cultures (all systems other than the BT system) was assessed by measuring total protein levels using sulforhodamine B (SRB) staining in parallel cultures at the time of biomarker measurements, indicated as SRB endpoints. For proliferation assays for adherent cell types, individual cell types are cultured at sub-confluence and relative cell numbers quantified by SRB staining at time points optimized for each system (48 h: 3C and CASM3C systems; 72 h: BT and HDF3CGF systems; 96 h: SAg system). SRB was performed by staining cells with 0.1% SRB after fixation with 10% TCA and reading wells at 560 nm.Viability and proliferation of PBMC (T cells) was quantified by Alamar Blue reduction for the SAg and BT systems. For PBMC viability (referred to as PBMC Cytotoxicity within the assay endpoint names), cells were plated (75,000/well in a 96-well plate) and then chemical samples added for 1 h before addition of activators, SEB and TSST-1 (20 ng/mL final concentration each). Cells were incubated for 90 h. Then, Alamar Blue (20 uL/well) (Invitrogen, Cat DAL1100) was added for 6 h, and the plates were read with a fluorescence microplate reader at 546/580 nm (excitation/emission). For PBMC proliferation, cells were plated and activated as above but incubated for only 16 h prior to addition of Alamar Blue. Plates were read after 6 h.

Structure (SMILES)	outcome	AC50
O=C(O)C(F)(F)C(F)(F)OC(F)(F)F	inactive	–
OCC(F)(F)C(F)(F)C(F)(F)C(F)(F)C(F)(F)C(F)F	inactive	–
O=C(O)C=C(C(F)(F)F)C(F)(F)F	–	12.8 µM (active) and 11.3 µM (active)
O=C(O)C(F)(F)C(F)(F)C(F)(F)C(F)(F)C(F)(F)C(F)(F)C(F)(F)C(F)(F)Cl	–	45.8 µM (active) and 45.3 µM (active)
O=C(O)C(F)(F)C(F)(F)C(F)(F)C(F)(F)C(F)(F)C(F)(F)C(F)(F)C(F)(F)C(F)(F)C(F)F	–	47.3 µM (active) and 45 µM (active)
OCC(F)(F)C(F)(F)C(F)(F)C(F)F	inactive	–
O=C(O)C(F)(F)C(F)(F)C(F)(F)C(F)(F)C(F)(F)C(F)(F)C(F)(F)C(F)(F)C(F)(F)C(F)(F)C(F)(F)C(F)(F)F	inactive	–
OCCCC(F)(F)C(F)(F)C(F)(F)C(F)(F)C(F)(F)C(F)(F)C(F)(F)F	inactive	54.9 µM (active)
O=P(O)(O)OCCC(F)(F)C(F)(F)C(F)(F)C(F)(F)C(F)(F)C(F)(F)F	inactive	–
O=C(O)C(F)(F)C(F)(F)C(F)(F)F	inactive	–
FC(F)(F)C(F)(F)C(F)(F)C(F)(F)C(F)(F)C(F)(F)CC1CO1 (stereo unspecified)	inactive	–
FC(F)(F)C(F)(F)C(F)(F)N(C(F)(F)C(F)(F)C(F)(F)F)C(F)(F)C(F)(F)C(F)(F)F	inactive	–
O=S(=O)(O)C(F)(F)C(F)(F)C(F)(F)C(F)(F)C(F)(F)C(F)(F)C(F)(F)F	inactive	13.3 µM (active)
C=C(C)C(=O)OCC(F)(F)C(F)(F)C(F)(F)C(F)(F)C(F)(F)C(F)(F)C(F)(F)F	inactive	3.33 µM (active)
FC(F)(F)C(F)(F)C(F)(F)C(F)(F)C(F)(F)C(F)(F)C(F)(F)C(F)(F)CCS	inactive	–
C=C(C)C(=O)OCC(F)(F)C(F)(F)C(F)(F)F	inactive	–
O=C(O)C(F)(F)C(F)(F)C(F)(F)C(F)(F)F	inactive	–
C=C(C)C(=O)OCCC(F)(F)C(F)(F)C(F)(F)C(F)(F)C(F)(C(F)(F)F)C(F)(F)F	inactive	–

Structure (SMILES)	outcome	AC50
FC(F)(F)C(F)(F)C(F)(F)C(F)(F)C(F)(F)CCI	inactive	–
FC(F)(Br)C(F)(F)C(F)(F)C(F)(F)C(F)(F)C(F)(F)Br	inactive	–
CCO[Si](CCC(F)(F)C(F)(F)C(F)(F)C(F)(F)C(F)(F)C(F)(F)F)(OCC)OCC	inactive	–
O=S(=O)(OCC(F)F)C(F)(F)F	inactive	–
FC(F)(F)C(F)(F)C(F)(F)C(F)(F)C(F)(F)C(F)(F)C(F)(F)Br	inactive	–
FC(F)(F)C(F)(F)C(F)(F)C(F)(F)CCI	inactive	–
FC(F)(F)C(F)(F)C(F)(F)C(F)(F)C(F)(F)C(F)(F)C(F)(F)I	inactive	–
COC(=O)CCC(F)(F)C(F)(F)C(F)(F)C(F)(F)F	inactive	7.74 µM (active)
C=CC(F)(F)C(F)(F)C(F)(F)C(F)(F)C(F)(F)C(F)(F)C(F)(F)C(F)(F)F	inactive	–
O=C(O)C(F)(F)C(F)(F)F	inactive	–
Cc1ccc(S(=O)(=O)OCC(F)(F)C(F)(F)C(F)(F)C(F)(F)C(F)(F)C(F)F)cc1	inactive	–
O=C(Cl)C(F)(F)C(F)(F)C(F)(F)C(F)(F)C(F)(F)C(F)(F)C(F)(F)C(F)(F)F	inactive	51.8 µM (active) and 44.2 µM (active)
O=C(O)C(F)(OC(F)(F)C(F)(OC(F)(F)C(F)(OC(F)(F)C(F)(F)C(F)(F)F)C(F)(F)F)C(F)(F)F)C(F)(F)F (stereo unspecified)	inactive	–
O=S(=O)(OCCOC(F)(F)F)C(F)(F)F	inactive	–
FC(F)(F)C(F)(F)C(F)(F)CI	inactive	–
FC(F)(F)C(F)(F)CNCC(F)(F)C(F)(F)F	inactive	–
FC(F)(I)C(F)(F)C(F)(F)C(F)(F)I	inactive	30 µM (active)
